# In PubChem BioAssay AID652115 (Broad Institute, 2013):
# Values joined by “and” are separate entries in the source; they are usually repeats but may differ in a detail not shown here. Identical values can stand only once. Among all 330,000 compounds or so, about 3,800 (1.2%) were called active. Cut-off read from the data, not from the text of the source: active = inhibition above about 15%; inconclusive = no clear call, values can overlap the other calls; inactive = below that. The list comes from a sample in which actives are over-represented; it also holds similar structures and randomly drawn compounds. A structure can be active in one record and inactive in another.
# Biological target: NAD-dependent protein deacylase sirtuin-5, mitochondrial (Homo sapiens) (UniProt Q9NXA8)
# Sequence (Q9NXA8 whole entry, looked up): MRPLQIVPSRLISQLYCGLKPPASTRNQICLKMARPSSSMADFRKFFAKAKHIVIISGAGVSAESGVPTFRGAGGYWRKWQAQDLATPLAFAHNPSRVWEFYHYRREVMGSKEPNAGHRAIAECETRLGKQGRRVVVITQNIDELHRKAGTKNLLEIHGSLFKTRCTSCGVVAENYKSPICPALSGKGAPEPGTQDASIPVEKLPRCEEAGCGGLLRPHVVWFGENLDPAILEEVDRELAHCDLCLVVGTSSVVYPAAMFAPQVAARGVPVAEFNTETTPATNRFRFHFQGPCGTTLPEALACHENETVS
# Test: SIRT5 desuccinylase inhibitors, primary screen, biochemical, fluorescence imaging, single point, set 5 (AID 652115)
# Conditions: Purified SirT5, succinyl-peptide AMC, trypsin-coupled fluorescence; at 15 µM; stronger effect = higher value
row,Compound,inhibition
1,CCCC(=O)N1CC2(C1)CN(C(=O)Nc1cccc(F)c1)[C@@H](CO)c1c2c2ccc(OC)cc2n1C,7.29% (inactive)
2,O=C(C[C@H]1CC[C@H]2[C@@H](COC[C@@H](O)CN2Cc2cccc(C(F)(F)F)c2)O1)NCc1ccncc1,2.67% (inactive)
3,COc1ccccc1NC(=O)N(C)C[C@H]1Oc2cc(Br)ccc2S(=O)(=O)N([C@H](C)CO)C[C@@H]1C,-3.29% (inactive) and -0.792% (inactive)
4,C[C@@H]1CN([C@H](C)CO)S(=O)(=O)c2ccc(-c3cncnc3)cc2O[C@H]1CN(C)C(=O)Cc1ccccc1,1.64% (inactive)
5,Cc1ccc(SCCC(=O)Nc2cc(C)on2)cc1,-2.48% (inactive)
6,Cc1noc(C)c1NC(=O)N(C)C[C@H]1OCCCC[C@@H](C)Oc2ccc(NC(=O)NC(C)C)cc2C(=O)N([C@@H](C)CO)C[C@H]1C,1.72% (inactive)
7,C[C@@H]1CN([C@@H](C)CO)C(=O)c2cccc(NC(=O)c3cnccn3)c2O[C@H]1CN(C)Cc1ccc(-c2ccccc2)cc1,-1.19% (inactive)
8,Cc1cccnc1C(NC(=O)C1CCN(Cc2ccc(Cl)c(Cl)c2)CC1)c1ccc(Cl)cc1 (stereo unspecified),0.115% (inactive)
9,CO[C@H]1CN(C)C(=O)c2cc(NC(=O)c3cnccn3)ccc2OC[C@@H](C)N(CC2CC2)C[C@@H]1C,0.994% (inactive)
10,O=C(C[C@H]1C=C[C@H](NC(=O)Nc2ccccc2F)[C@@H](CO)O1)NCc1ccc(Cl)cc1,-6.94% (inactive)
11,O=C(C1CC1)N1CC(=O)N2[C@H](CO)[C@@H](c3ccc(-c4ccccc4F)cc3)[C@@H]2C1,-3.61% (inactive)
12,C[C@@H]1CN([C@H](C)CO)C(=O)c2cc(-c3cccc(F)c3)cnc2O[C@@H]1CN(C)C,21.7% (active)
13,O=C(C[C@@H]1CC[C@@H]2[C@H](COC[C@H](O)CN2S(=O)(=O)c2ccccc2)O1)N[C@H]1CCN(Cc2ccccc2)C1,-3.32% (inactive)
14,C=C[C@H](OC)[C@@H](O)c1ccc(OC)c(O)c1,-1.66% (inactive)
15,CCCNC(=O)C[C@H]1C[C@H]2c3cc(NC(=O)COC)ccc3O[C@H]2[C@H](CO)O1,-2.28% (inactive)
16,COc1ccc(NC(=O)Nc2cccc3c2O[C@H](CN(C)S(=O)(=O)c2cccs2)[C@H](C)CN([C@@H](C)CO)C3=O)cc1,1.18% (inactive)
17,C[C@H](CO)N1C[C@H](C)[C@@H](CN(C)Cc2ccc(-c3ccccc3)cc2)Oc2ccc(NC(=O)CCC(F)(F)F)cc2CC1=O,16.8% (active)
18,COc1ccccc1NC(=O)N1CCCCN2[C@H](CO)[C@H](c3ccc(C#CC4CC4)cc3)[C@@H]2C1,0.625% (inactive)
19,C[C@H]1CCCCO[C@@H](CN(C)Cc2ccccc2)[C@@H](C)CN([C@@H](C)CO)C(=O)c2cc(NC(=O)Cc3ccccc3)ccc2O1,2.55% (inactive)
20,O=C(C[C@@H]1CC[C@H]2[C@@H](COC[C@@H](O)CN2S(=O)(=O)c2cccc(Cl)c2)O1)N1CCCCC1,1.52% (inactive)

row,Compound,inhibition
1,O=C(COC(=O)c1cccnc1Cl)NC12CC3CC(CC(C3)C1)C2,0.076% (inactive)
2,COC(=O)c1ccc([C@@H](O)[C@H](C)C(=O)CC(=O)OC(C)(C)C)cc1,37.8% (active)
3,C[C@@H]1CN([C@H](C)CO)S(=O)(=O)c2ccc(C#C[C@@H](C)O)cc2O[C@@H]1CN(C)Cc1ccc(-c2ccccc2)cc1,27% (active) and 4.33% (inactive) and -0.184% (inactive)
4,CCC(=O)Nc1ccc2c(c1)C(=O)N(C)C[C@@H](OC)[C@H](C)CN(Cc1ccccc1C(=O)O)[C@@H](C)CO2,2.25% (inactive)
5,COc1ccc(OC)c(-n2c(=S)[nH]c3cc(C(=O)N4CCCCC4)ccc3c2=O)c1,-0.433% (inactive)
6,CO[C@@H]1CN(C)C(=O)c2ccc(NS(=O)(=O)c3ccc(Cl)cc3)cc2OC[C@@H](C)N(C)C[C@H]1C,-8.92% (inactive)
7,C[C@@H]1CN([C@@H](C)CO)C(=O)c2cc(-c3ccc(C#N)cc3)cnc2O[C@@H]1CN(C)Cc1cccnc1,-2.7% (inactive)
8,COCC#Cc1ccc2c(c1)O[C@@H](CN(C)S(C)(=O)=O)[C@H](C)CN([C@H](C)CO)S2(=O)=O,-0.381% (inactive)
9,O=C(Cc1ccncc1)N[C@H]1CC[C@H](CCn2cc(-c3ccccc3F)nn2)O[C@@H]1CO,25.2% (active)
10,CN(C)C(=O)C[C@H]1C=C[C@@H](NC(=O)C2CCC2)[C@@H](CO)O1,-0.42% (inactive)
11,CC(C)C(=O)Nc1ccc2c3c(cccc13)CC2,18.7% (active)
12,C[C@@H]1CN([C@@H](C)CO)C(=O)Cc2cc(NC(=O)Cc3ccccc3)ccc2O[C@@H]1CN(C)Cc1ccc(Oc2ccccc2)cc1,15.7% (active)
13,C[C@@H]1CN([C@H](C)CO)C(=O)c2cccc(NC(=O)c3cnccn3)c2O[C@@H]1CN(C)Cc1ccc(C(=O)Nc2ccccc2N)cc1,15.1% (active)
14,C[C@@H]1CCCCO[C@@H](CN(C)Cc2ccc(Cl)c(Cl)c2)[C@H](C)CN([C@@H](C)CO)C(=O)c2cc(NS(C)(=O)=O)ccc2O1,11.8% (inactive)
15,CCCCN(C(=O)c1ccc(S(=O)(=O)N2CCOCC2)cc1)C1CCS(=O)(=O)C1 (stereo unspecified),2.17% (inactive)
16,O=C(c1cccc(S(=O)(=O)N2CCCC2)c1)N(Cc1ccco1)C1CCS(=O)(=O)C1 (stereo unspecified),18.1% (active)
17,CC(C)NC(=O)N(C)C[C@H]1Oc2cc(C#Cc3ccccn3)ccc2S(=O)(=O)N([C@H](C)CO)C[C@@H]1C,-0.996% (inactive)
18,O=C(N/N=C/c1ccc2c(c1)OCO2)C(=O)N1CCCC1,-0.951% (inactive)
19,C[C@@H]1CN([C@@H](C)CO)C(=O)c2cc(C#C[C@@H](C)O)cnc2O[C@H]1CN(C)CC1CCOCC1,-2.03% (inactive)
20,Cc1cccc(OCC(=O)Nc2ccccc2F)c1,-2.03% (inactive)

row,Compound,inhibition
1,CCOC(=O)CN1C(=O)C(O)(CC(=O)c2ccccn2)c2ccccc21 (stereo unspecified),-3.62% (inactive)
2,CO[C@@H]1CN(C)C(=O)c2cc(NS(C)(=O)=O)ccc2OC[C@H](C)N(C(=O)C2CC2)C[C@@H]1C,1.74% (inactive)
3,Cc1cccc(-c2ccc(C3[C@@H]4CN(C(=O)Nc5ccc(C(F)(F)F)cc5)C[C@H]3N4)cc2)c1 (stereo partly specified),7.01% (inactive) and 16.1% (active)
4,O=C(Cc1ccccn1)N1CC(=O)N2[C@H](CO)[C@@H](c3ccc(C#CC4CCCC4)cc3)[C@H]2C1,1.82% (inactive)
5,OC[C@@H]1CN(Cc2cccs2)C[C@H](n2cnc3c(NC4CCCC4)ncnc32)O1,5.79% (inactive)
6,CO[C@H]1CN(C)C(=O)c2cc(NS(C)(=O)=O)ccc2OC[C@@H](C)N(Cc2ccccc2)C[C@@H]1C,-4.85% (inactive)
7,CN1C(=O)c2cc(NC(=O)C3CCOCC3)ccc2OC[C@H]2O[C@@H](CC(=O)NCC3CCCCC3)CC[C@@H]21,12.7% (inactive)
8,C[C@H]1CCCCO[C@@H](CN(C)C(=O)C2CCCCC2)[C@@H](C)CN([C@@H](C)CO)C(=O)c2cc(NS(=O)(=O)c3cccs3)ccc2O1,8.81% (inactive)
9,O=C(COC(=O)c1ccc(Br)o1)NC12CC3CC(CC(C3)C1)C2,15.6% (active)
10,C[C@H](CO)N1C[C@H](C)[C@H](CN(C)Cc2ccc(C(=O)Nc3ccccc3N)cc2)Oc2c(NC(=O)Nc3ccccc3)cccc2C1=O,-0.83% (inactive)
11,COc1ccc(S(=O)(=O)NCC(=O)NCc2cc(=O)n(C)c(=O)n2C)cc1F,-2% (inactive)
12,CO[C@H]1CC[C@H]2CCOc3c(C#N)cccc3C(=O)N(C)CC3(CCCCC3)CC(=O)N(C)C[C@@H]1O2,-0.489% (inactive)
13,CCCN(C)C[C@H]1Oc2cc(-c3ccc(C)cc3)ccc2S(=O)(=O)N([C@H](C)CO)C[C@H]1C,1.13% (inactive)
14,C[C@@H]1CN([C@H](C)CO)C(=O)c2c(c3ccccc3n2C)-c2ccccc2CO[C@H]1CN(C)Cc1ccc(F)cc1,8.7% (inactive)
15,C[C@H](CO)N1C[C@H](C)[C@@H](CN(C)C(=O)c2ccncc2)Oc2cc(/C=C/c3ccccc3)ccc2S1(=O)=O,0.659% (inactive)
16,C[C@H](CO)N1C[C@H](C)[C@@H](CN(C)C)Oc2ncc(-c3cccc(F)c3)cc2C1=O,-1.97% (inactive)
17,CCCc1nnc(NC(=O)CCC(=O)N2CCN(S(=O)(=O)c3ccc(OC)cc3)CC2)s1,1.56% (inactive)
18,CC(C)(C)OC(=O)Nc1ccc([C@@H](NC(=O)OC(C)(C)C)C(=O)OC(C)(C)C)cc1,4.38% (inactive)
19,C[C@@H]1CN([C@@H](C)CO)C(=O)Cc2cc(NC(=O)CCCN(C)C)ccc2O[C@@H]1CN(C)Cc1ccc(-c2ccccc2)cc1,-0.666% (inactive)
20,COc1ccccc1NC(=O)N[C@H]1C=C[C@H](CC(=O)N[C@@H](C)c2ccccc2)O[C@H]1CO,-1.94% (inactive)
